Reference: paper PMC4336329 (PLoS ONE, 2015)
About 14,000 (4.5%) of roughly 310,000 compounds showed an effect of 50% or more. Effects have a minus sign here. Many of the other results were omitted from the sample, so strong results are more common in it than they were.

Target: human ether-à-go-go-related gene (hERG) potassium channel (human, UniProt Q12809)
Assay: primary screen, population patch clamp on CHO cells stably expressing hERG; higher = less effect of the substance
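Note: peak tail current of the secondary pulse compared with the same well before compound.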

Sequence of human ether-à-go-go-related gene (hERG) potassium channel (Q12809 whole entry, looked up): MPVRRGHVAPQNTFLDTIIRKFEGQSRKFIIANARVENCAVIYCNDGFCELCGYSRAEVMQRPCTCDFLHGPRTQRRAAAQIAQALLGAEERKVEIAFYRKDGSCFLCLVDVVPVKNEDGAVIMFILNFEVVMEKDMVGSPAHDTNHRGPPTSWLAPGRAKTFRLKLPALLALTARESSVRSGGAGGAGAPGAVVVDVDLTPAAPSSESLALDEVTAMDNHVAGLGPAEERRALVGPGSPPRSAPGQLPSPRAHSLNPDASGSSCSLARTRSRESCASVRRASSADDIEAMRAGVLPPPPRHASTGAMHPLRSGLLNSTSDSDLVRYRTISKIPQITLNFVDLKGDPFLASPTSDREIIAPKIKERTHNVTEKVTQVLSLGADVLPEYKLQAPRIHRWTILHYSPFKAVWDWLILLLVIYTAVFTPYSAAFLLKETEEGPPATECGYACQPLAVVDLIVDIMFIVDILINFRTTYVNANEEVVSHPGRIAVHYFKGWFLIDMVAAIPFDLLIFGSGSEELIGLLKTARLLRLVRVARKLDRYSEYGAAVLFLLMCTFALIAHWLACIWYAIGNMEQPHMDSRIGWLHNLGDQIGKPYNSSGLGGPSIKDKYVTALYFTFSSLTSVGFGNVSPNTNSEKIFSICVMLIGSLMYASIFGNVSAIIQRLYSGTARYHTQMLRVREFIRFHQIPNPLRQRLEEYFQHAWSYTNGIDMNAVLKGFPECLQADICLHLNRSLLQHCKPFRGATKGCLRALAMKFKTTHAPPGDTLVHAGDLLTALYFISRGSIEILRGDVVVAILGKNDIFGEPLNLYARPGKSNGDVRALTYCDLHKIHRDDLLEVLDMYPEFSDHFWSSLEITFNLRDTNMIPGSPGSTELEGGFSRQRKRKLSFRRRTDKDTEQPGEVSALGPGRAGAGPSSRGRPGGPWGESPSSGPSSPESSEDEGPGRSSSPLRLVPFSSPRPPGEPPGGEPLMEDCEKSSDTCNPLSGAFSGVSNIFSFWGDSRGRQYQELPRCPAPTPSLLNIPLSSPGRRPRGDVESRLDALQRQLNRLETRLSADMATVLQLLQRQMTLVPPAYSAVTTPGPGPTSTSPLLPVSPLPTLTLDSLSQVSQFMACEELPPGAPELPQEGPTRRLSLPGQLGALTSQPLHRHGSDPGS

Point of comparison: `O=C(NC1CCN(C(=O)Nc2ccccc2Cl)CC1)c1ccccc1`, “hERG current change (%, negative = inhibition) at 10uM” value 4.22%. Against it:
- CCOc1ccccc1N1CCN(C(=O)c2ccncc2)CC1 — lower, -8.78%
- CCCCOc1ccc(C(=O)N2CCN(c3ncccn3)CC2)cc1 — lower, -9.16%
- CCCc1ccc(C(=O)N2CCN(c3ccccc3OCC)CC2)cc1 — lower, -56.3%
- CCCCCCSc1ccc([C@@H]2[C@H]3C(=O)N(CC)C(=O)[C@H]3[C@]3(C(=O)OC)CCCN23)cc1.O=C(O)C(F)(F)F — lower, -7.59%
- COc1cc(OC)cc(C(=O)O/N=C(\N)c2ccccn2)c1 — higher, 7.21%
- CCOC(=O)c1cc2c(ccn2C)n1CC(=O)N1CCC(Cc2ccccc2)CC1 — lower, -24.1%
- CN(C)S(=O)(=O)c1ccc(NC(=O)CN2C(=O)NC(Cc3ccccc3)C2=O)cc1 (stereo not shown) — higher, 10.2%
- CCOC(=O)CC(NC(=O)C1c2ccccc2Oc2ccccc21)c1ccc(C)cc1 (stereo not shown) — higher, 5.66%
- COc1ccc(NC(=O)CSc2nnc(-c3cccnc3)n2C)cc1 — higher, 8.3%
- Cc1cc(OCC(=O)N2CCC(C(=O)O)(c3ccccc3)CC2)c2c(C)cc(=O)oc2c1 — higher, 11.6%
- COc1cc(OC)c(NC(=O)c2cncn2-c2ccc(F)cc2)cc1Cl — lower, -19.7%
- O=C(Nc1cccc(Cl)c1)c1cncn1-c1ccc(F)cc1 — lower, -68.1%
- NNC(=O)c1cncn1-c1ccc(F)cc1 — higher, 23.7%
- Cc1cccc(C)c1NS(=O)(=O)c1c(C)[nH]c(=O)[nH]c1=O — lower, -14.2%
- Cc1ccccc1CN(CC(=O)Nc1cccc([N+](=O)[O-])c1)S(=O)(=O)c1ccc(Cl)cc1 — higher, 15.1%
- O=C(NC1CCN(Cc2ccccc2Cl)CC1)c1ccccc1 — lower, -65.2%
- O=C(NC1CCN(C(=O)Nc2cccc(Cl)c2)CC1)c1ccccc1 — lower, 1.02%
- CSCCC(NC(=O)c1ccccc1Cl)C(=O)N1CCN(C(C)=O)CC1 (stereo not shown) — lower, -26.9%
- O=C(NC1CCN(Cc2ccccc2)CC1)c1ccc(Cl)cc1Cl — lower, -75%
- O=C(NC1CCN(Cc2ccccc2)CC1)c1ccccc1Cl — lower, 1.15%
- O=C(NC1CCN(Cc2ccc(Cl)cc2Cl)CC1)c1ccccc1 — lower, -53.9%
- Cl.O=C(NN1CCN(Cc2ccccc2Cl)CC1)c1ccc(Cl)cc1 — lower, -10.6%
- CSCCC(NC(=O)c1ccccc1Cl)C(=O)NC1CCN(Cc2ccccc2)CC1 (stereo not shown) — lower, -50.1%
- COC(=O)[C@H](CCSC)NC(=O)NC1CCN(Cc2ccccc2)CC1 — lower, -12.9%
- S=C(Nc1ccc(Cl)cc1Cl)NC1CCN(Cc2ccccc2)CC1 — lower, -2.76%
- O=C(NC1CCN(Cc2ccccc2)CC1)c1ccccc1F — lower, -23.7%
- COCC(=O)Nc1ccc(C)c(Cl)c1 — higher, 14.4%
- Cc1cccc(NS(=O)(=O)c2ccc(OCC(=O)N3CCCC3)cc2)c1 — lower, -19.1%
- CCCn1nnnc1NC(=O)COc1ccc(CC)cc1 — lower, -3.02%
- Cc1ccc(NC(=O)CCSc2nnc(C)o2)cc1 — lower, 2.48%
- CC1(C)NC(=O)N(CCCCOc2cccc(C(F)(F)F)c2)C1=O — lower, -6.92%
- CN1CCN(c2ccc(C(N)=O)cc2N)CC1 — higher, 6.81%
- CN1C(=O)C(C)(C)c2cc(S(=O)(=O)N3CCCC(C(=O)Nc4ccc(Cl)cc4)C3)ccc21 (stereo not shown) — lower, -9.27%
- COC(=O)/C(C#N)=C/c1c(Oc2cccc(C)c2C)nc2ccccn2c1=O — lower, -12.6%
- COC(=O)CCCn1nc(NC(=O)COc2ccc(F)cc2)cc1C — lower, -5.47%
- COc1ccc(C(C(=O)NC(C)(C)C)N(C(=O)CNC(=O)c2cccs2)c2ccc(NC(C)=O)cc2)cc1OC (stereo not shown) — higher, 10.4%
- COc1ccc(OC)c(S(=O)(=O)N2CCN(C(=O)c3cc(C4CC4)nn3-c3ccccc3)CC2)c1 — lower, -11.1%
- COc1cc2c(cc1OC)CN(C(=O)c1cc(C3CC3)nn1-c1ccccc1)CC2 — lower, -56.2%
- CC1CCC(NC(=O)c2cc(C3CC3)nn2-c2ccccc2)CC1 (stereo not shown) — lower, -34.9%
- COc1ccc(N2CCN(C(=O)c3cc(C4CC4)nn3-c3ccccc3)CC2)cc1 — lower, -44.4%
- O=C(O)c1cc(C2CC2)nn1-c1ccccc1 — higher, 17.5%
- COc1ccc(CN2CCN(C(=O)c3cc(C4CC4)nn3-c3ccccc3)CC2)cc1F — lower, -48.6%
- O=C(NC1CCCCC1)c1cc(C2CC2)nn1-c1ccccc1 — lower, -51.2%
- N#Cc1ccc(CN2CCN(C(=O)c3cc(C4CC4)nn3-c3ccccc3)CC2)cc1 — lower, -57.2%
- O=C(c1cc(C2CC2)nn1-c1ccccc1)N1CCN(Cc2ccc(Cl)cc2)CC1 — lower, -32.1%
